High-throughput results from PubChem.
A selection: hits, their analogues and other compounds. The true share with any hit is near 6.9%.
Giardia killer: Giardia lamblia killing. 340,000 compounds, 0.15% hits. activity change, % at 7.66 µM, hits read low. AID 540267. Giardia lamblia trophozoite viability; in the data active = activity change below about -80%; inconclusive = between about -30% and that limit;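 note: parasites exposed to compound for two days anaerobically before the ATP read; % is set by controls: 0 for no effect and ±100 for the full control effect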
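Trophozoite viability was measured as ATP-dependent luminescence, read 15-30 min after reagent addition. Before that, parasites at 100 cells/well were exposed to compounds for 48 h, anaerobically, at 37 deg C.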
SW480 rereplic: induces DNA re-replication in SW480 colon adenocarcinoma cells; SW480 DNA re-replication, Hoechst DNA content imaging, 48 h; Potency, µM (series often up to 46.1 µM), inactives show top-dose re-replication activation, hits mostly activators; 340,000 compounds, 1.8% hits; note: potency is the fitted concentration of half-maximal effect; % of control where 0% means no effect; nearly all actives have a fitted effect of over 55% in size
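Hoechst fluorescence of nuclei (405 nm excitation, 500-530 nm emission) measured by plate-scanning imager after 48 hr compound exposure at 37 C; re-replication scored as increased number of nuclei with elevated intensity.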
IL1B secr inh: inhibitors of inflammasome signaling (IL-1 beta secretion); 360,000 compounds, 4.7% hits; AID 743279; activity change, % at 57.5 µM; THP-1 LPS/ATP IL-1B secretion, AlphaLISA, 16 h; active compounds read low; in the data active = activity change below about -50%; inconclusive = mostly about -30% to -49%; note: % is set by controls: 0 for no effect and ±100 for the full control effect
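THP-1 cells pretreated 1 hr with compounds (up to 57.5 uM final), then stimulated with LPS (250 ng/mL final) plus ATP (1.25 mM final); secreted IL-1B measured by AlphaLISA after 16 hr, decreased signal indicating inhibition.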
MCF10A rerep: induces DNA re-replication in MCF 10a normal breast cells; AID 624296; MCF 10A DNA re-replication, Hoechst nuclear intensity, 48 h; 350,000 compounds, 2.9% hits; Potency, µM (highest dose often 46.1 µM), inactives show at the top dose activity, positive = re-replication, usual class: activators; note: potency is the fitted concentration of half-maximal effect; % of control where 0% means no effect; nearly all actives have a fitted effect of over 50% in size
Vif-A3F inh: blocks the Vif interaction with APOBEC3F | Potency, µM (top dose mostly 46.1 µM), for inactives: at the top dose activity, negative = active | AID 602313 | 390,000 compounds, 0.2% hits | HeLa A3F-eYFP + Vif (tagged APOBEC3F with the HIV-1 protein that degrades it), YFP fluorescence increase; note: potency is the fitted concentration of half-maximal effect; % of control where 0% means no effect; nearly all actives have a fitted effect of over 65% in size
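HeLa cells stably expressing A3F-eYFP plus Vif, plated and incubated overnight at 37 deg C, then exposed to compounds overnight at 37 deg C. Blocked degradation read as raised yellow fluorescence (Ex 488/Em 500-530).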
Vif-A3G inh: blocks the Vif interaction with human APOBEC3G; HeLa A3G-eYFP + Vif (tagged APOBEC3G with the HIV-1 protein that degrades it), YFP fluorescence, overnight; Potency, µM (doses to about 46.1 µM), for inactives: at the top dose activity, negative = active, hits mostly inhibitors; 410,000 compounds, 0.076% hits; AID 602310; note: potency is the fitted concentration of half-maximal effect; % is set by controls: 0 for no effect and ±100 for the full control effect; nearly all actives have a fitted effect of over 60% in size
Target sequence (Q9HC16 whole entry, looked up): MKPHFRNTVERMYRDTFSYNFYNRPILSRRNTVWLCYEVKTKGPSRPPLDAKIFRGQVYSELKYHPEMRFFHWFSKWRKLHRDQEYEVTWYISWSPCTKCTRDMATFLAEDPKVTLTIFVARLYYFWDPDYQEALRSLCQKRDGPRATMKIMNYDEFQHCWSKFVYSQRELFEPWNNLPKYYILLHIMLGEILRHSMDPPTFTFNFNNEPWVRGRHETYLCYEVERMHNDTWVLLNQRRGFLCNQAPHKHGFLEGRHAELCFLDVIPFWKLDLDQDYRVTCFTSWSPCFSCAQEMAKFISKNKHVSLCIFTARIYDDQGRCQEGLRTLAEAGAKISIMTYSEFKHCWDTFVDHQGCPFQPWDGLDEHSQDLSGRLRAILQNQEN
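HeLa cells stably expressing Vif and C-terminally eYFP-tagged A3G, seeded overnight at 37 deg C, then exposed to compound by pintool overnight at 37 deg C. Rise in yellow fluorescence (Ex 488/Em 500-530, Acumen) marks blocked Vif-driven A3G degradation.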
Numbers without * were called inactive; ? = inconclusive; / = no result given; [ ] = another dose, or the depositor's remark. Unless noted, calls come from the whole dose curve; as a rule, active = well fitted curve in the direction sought with a large enough effect; inconclusive = small, poorly fitted or top-dose-only effect, or another doubt; inactive = no such curve, though single readings can be large; an effect the other way counts as inactive or inconclusive.

SMILES	Giardia killer	SW480 rereplic	IL1B secr inh	MCF10A rerep	Vif-A3F inh	Vif-A3G inh
CCOC(=O)C(C(=O)OCC)N(C#N)c1nc(N(C)C)nc(N(C)C)n1	4.4	-1.3%	-99.7*	0.4%	13.8%	-0.3%
Cc1ccccc1-c1cc2nc(NCCCN(C)C)n(C)c(=O)c2s1	/	/	-81.5*	/	/	-1.8%
CCOC(=O)c1cccc(NC(=O)CCn2c(-c3ccc(F)cc3)cc(C(=O)OCC)c2C)c1	/	/	/	/	-0.1%	2.3%
COc1ccc(-c2cc(C(=O)OCC(=O)c3c(N)n(C)c(=O)n(C)c3=O)c3ccccc3n2)cc1	3.6	-26.0%	-53.5*	8.7%	-8.8%	-1.9%
Cc1ccc(NC(=O)c2cc(C(C)(C)C)nn2Cc2ccccc2)cc1	3.7	-4.0%[9.22 µM]	-80.6*	?	0.2%	-6.1%
COc1ccc(C2C3C=CCC(c4cccc(/C=C/c5ccccc5)c4)C3C(=O)N2Cc2ccccc2)cc1Cl (centres undefined)	-23.4	/	/	/	/	-4.1%
COc1ccccc1/C=C1\SC(=S)N(CCC(=O)NCCc2ccc(O)cc2)C1=O	3.1	?	-81.8*	?	?	-15.1%
O=C1c2cccc(OCc3ccc(F)cc3)c2CCN1Cc1ccccc1	5.0	-1.7%	-57.2*	?	0.6%	-7.7%
CC(CNC(=O)[C@@H](Cc1ccccc1)NC(=O)CC[C@H]1O[C@@H](n2ccc(=O)[nH]c2=O)[C@H](O)[C@@H]1O)c1ccccc1 (some centres undefined)	/	/	-66.2*	/	/	2.0%
Cn1c(=O)c2ccccc2n2c(CCl)nnc12	-1.6	16.4µM*	-17.5	?	7.7%	?
Cc1cc(NC(=O)c2ccc(C)s2)n(-c2nc3ccccc3[nH]2)n1	12.1	0.8%	-26.2	5.2%	-12.6%	0.9%
COc1ccc(Br)cc1C1NC(c2ccc3c(c2)OCO3)=CC(c2ccccc2O)N1 (centres undefined)	-16.6	/	/	/	/	-6.1%
CC1=C(C(N)=O)C(c2cccc(C)c2)n2nc(-c3cccc(C)c3)nc2N1 (centres undefined)	/	/	/	/	4.6%	-6.6%
CC(C)COc1ccc(C(=O)Nc2ccccc2[N+](=O)[O-])cc1	9.8	?	-25.0	13µM*	-14.8%	?
Cc1cccn2c(=O)c3cc(C(=O)NCc4ccc(F)cc4)c(=N)n(CC4CCCO4)c3nc12 (centres undefined)	50.5	?	4.8	15.2%	0.5%	5.0%
C=CCN1C(=O)c2ccccc2Sc2ccc(C(=O)N3CCN(C)CC3)cc21	17.2	-4.4%	12.2	-1.6%	-1.5%	2.5%
Cc1cccc(NC(=O)NCCCCc2ccccc2)c1	-6.9	-6.9%	-17.8	-13.6%	1.9%	0.3%
O=C(Nc1nc2ccc(S(=O)(=O)N3CCCCC3)cc2s1)C1CCCO1 (centres undefined)	-11.6	?	-20.1	12.2%	0.3%	-14.0%
Cc1ccccc1CSc1nnc2[nH]c(=O)cc(C)n12	/	/	/	/	1.2%	3.1%
CC(C)(C)C1C/C(=C/c2ccccn2)C(=O)/C(=C/c2ccccn2)C1 (centres undefined)	?	0.411µM*	-93.1*	?	2.7%	?
O=C(N/N=C/c1[nH]c2ccccc2c1Cl)c1cccc(Br)c1	6.2	?	-83.9*	?	13.8%	1.5%
O=C(Nc1ccc(Cl)cc1)NN1CCCCCC1	7.2	1.8%	-16.5	16.0%	-4.3%	-2.9%
Cc1ccccc1C(=O)Nc1nc(-c2ccc(Br)cc2)ns1	/	/	/	/	-0.1%	-2.2%
Cc1ccc(C[n+]2cccc(-c3ccccc3)c2)c(C)c1	7.8	-7.2%	-58.1*	-4.6%	-17.6%	-0.1%
O=[N+]([O-])c1ccc2c(c1)/C(=C/c1ccc(C=S)cc1)C=C2	/	/	/	/	/	-6.3%
SMILES	Giardia killer	SW480 rereplic	IL1B secr inh	MCF10A rerep	Vif-A3F inh	Vif-A3G inh
CCCC1O[C@@H]2C[C@H]3[C@@H]4CCC5=CC(=O)C=C[C@]5(C)[C@H]4[C@@H](O)C[C@]3(C)[C@]2(C(=O)CO)O1 (some centres undefined)	?	-27.3%	-65.0*	5.5%	3.0%	-1.6%
CCOc1ccc2nc(/N=C/c3c(C)[nH]n(-c4ccccc4)c3=O)sc2c1	-16.6	2.91µM*	0.0	-29.1%	14.5%	-6.9%
Cc1nnc(SCC(=O)NCc2cccs2)n1-c1ccccc1	9.7	2.2%	1.0	8.3%	2.0%	-4.2%
CCOC(=O)CN1C(=O)Nc2ccc(Br)cc2C1c1ccccc1 (centres undefined)	1.9	12.7%	-17.3	5.2%	-13.0%	-0.7%
COc1ccc(C(CNc2nc(-c3cccnc3)nc3ccccc23)N(C)C)cc1 (centres undefined)	-19.4	245.3%	-82.2*	?	-25.4%	-0.9%
CSc1ncccc1C(=O)N1CCCC(C(=O)c2ccc3ccccc3c2)C1 (centres undefined)	-5.7	-19.6%	-56.2*	-6.8%	10.0%	4.9%
Cc1ccc2nc(SC(C(=O)Nc3ccc(F)cc3)c3ccccc3)[nH]c2c1 (centres undefined)	10.8	?	-51.9*	?	-5.3%	-1.3%
Cc1nc(SC(C)C(=O)NCC2CCCO2)c2cc(-c3ccccc3)sc2n1 (centres undefined)	0.0	?	-63.1*	11.6µM*	-10.5%	3.7%
Cc1c(Cl)cccc1NC(=O)c1cc(-c2ccccc2O)n[nH]1	-10.4	-6.7%	-60.4*	34.4%	-22.7%	-6.8%
Cc1cccc(OCCn2cnc(Cl)c2Cl)c1	-0.4	-2.7%	-51.9*	-7.3%	-11.7%	-4.4%
CCOc1cc(CNCCSc2nnnn2C)cc(Br)c1OCc1ccc(F)cc1	8.0	?	-87.3*	27.5%	1.1%	-21.8%
CC(C)n1cc(CN2CCC(C(=O)Nc3cccc(-c4cccc(Cl)c4)c3)CC2)cn1	10.7	3.26µM*	-25.4	18.4µM*	12.1%	1.2%
CCOc1ccc(C(=O)/C=C/c2ccccc2C(F)(F)F)cc1	4.8	0.6%	0.0	-3.7%	-2.8%	-1.1%
Cc1ccccc1/C=C/C(=O)c1ccc([N+](=O)[O-])o1	10.1	?	0.0	?	-1.6%	-19.3%
O=C(Nc1ccccc1)c1ccc(Br)c(S(=O)(=O)N2CCCCC2)c1	/	/	/	/	10.3%	6.6%
CC1(C)CC(=O)C2=C(C1)Oc1ncn(CCCO)c(=N)c1C2c1ccccc1 (centres undefined)	-0.9	-0.9%	-15.4	-2.2%	-4.6%	1.1%
CCOc1cc(CNC(=O)C2CCN(c3nc4ccccc4[nH]3)CC2)cc(OCC)c1OCC	/	/	/	/	5.7%	1.9%
